PubChem BioAssay AID1159580 (chemical genetic matrix, 2015)
Several values for one entry are separate records, joined by “and”; a condition that tells them apart may be missing. Identical values can stand only once. Screen size: about 5,500 compounds; about 2,000 (36%) were called active. Another 18% or so got no clear call; they are omitted. Rule as the data show it: active = normalized growth mostly below about 0.91 (no sharp cut-off); inconclusive = no clear call, values can overlap the other calls; inactive = mostly above about 0.92. The list shows a part of the results.

Assay: chemical genetic growth profiling, strain panel (AID 1159580);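 also: tested at 20 µM; growth read once vehicle control cultures reached saturation at 30 °C; 1 = growth at the plate median or of vehicle wells; lower values mean less growth of the strain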
Conditions: S. cerevisiae deletion strains, growth OD

Measured: normalized growth

O=C1CN(/N=C\c2ccc([N+](=O)[O-])o2)C(=O)N1
inactive: locus YAL013W, strain DEP1, hits give low values 0.993 | locus YAL021C, strain ccr4, hits give low values 0.98 | locus YAL026C, strain drs2, hits give low values 0.956 | locus YAL030W, strain snc1, hits give low values 0.986 | locus YBL061C, strain skt5, hits give low values 0.987 | locus YBR009C, strain hhf1, hits give low values 0.977 | locus YBR021W, strain FUR4, hits give low values 0.997 | locus YBR023C, strain chs3, hits give low values 0.982 | locus YBR171W, strain sec66, hits give low values 0.982 | locus YBR229C, strain ROT2, hits give low values 1.01 | locus YBR231C, strain swc5, hits give low values 0.977 | locus YBR279W, strain paf1, hits give low values 0.97 | locus YCL011C, strain gbp2, hits give low values 0.964 | locus YCL016C, strain dcc1, hits give low values 0.99 | locus YCL029C, strain bik1, hits give low values 1.01 | locus YCL061C, strain MRC1, hits give low values 0.986 | locus YCL069W, strain vba3, hits give low values 0.956 | locus YCR088W, strain abp1, hits give low values 0.966 | locus YDL005C, strain med2, hits give low values 0.967 | locus YDL035C, strain GPR1, hits give low values 0.978 | locus YDL040C, strain nat1, hits give low values 0.97 | locus YDL074C, strain BRE1, hits give low values 0.914 | locus YDL101C, strain DUN1, hits give low values 0.995 | locus YDL134C, strain PPH21, hits give low values 1 | locus YDL185W, strain tfp1, hits give low values 0.99 | locus YDL192W, strain arf1, hits give low values 0.991 | locus YDR001C, strain nth1, hits give low values 0.975 | locus YDR069C, strain doa4, hits give low values 0.94 | locus YDR101C, strain arx1, hits give low values 0.976 | locus YDR137W, strain rgp1, hits give low values 1.02 | locus YDR150W, strain NUM1, hits give low values 1 | locus YDR159W, strain sac3, hits give low values 0.954 | locus YDR162C, strain NBP2, hits give low values 0.99 | locus YDR195W, strain ref2 0.979 | locus YDR297W, strain sur2, hits give low values 0.983 | locus YDR318W, strain mcm21, hits give low values 0.973 | locus YDR334W, strain swr1, hits give low values 0.976 | locus YDR335W, strain msn5, hits give low values 0.986 | locus YDR388W, hits give low values 0.995 | locus YDR502C, strain sam2, hits give low values 0.974 | locus YEL003W, strain gim4, hits give low values 0.942 | locus YEL037C, strain rad23, hits give low values 0.963 | locus YEL061C, strain CIN8 (second series), hits give low values 0.969 | locus YEL061C, strain CIN8, hits give low values 0.996 | locus YER015W, strain faa2, hits give low values 0.961 | locus YER016W, strain bim1, hits give low values 0.96 | locus YER110C, hits give low values 0.99 | locus YER111C, strain swi4, hits give low values 0.981 | locus YER155C, strain BEM2, hits give low values 0.998 | locus YER167W, strain BCK2, hits give low values 0.985 | locus YFR010W, strain ubp6, hits give low values 0.942 | locus YGL078C, strain dbp3, hits give low values 0.977 | locus YGL086W, strain mad1, hits give low values 0.977 | locus YGL167C, strain pmr1, hits give low values 0.983 | locus YGL173C, strain kem1, hits give low values 0.987 | locus YGL227W, strain vid30, hits give low values 0.979 | locus YGL240W, strain doc1, hits give low values 0.922 | locus YGL248W, strain PDE1, hits give low values 1 | locus YGL253W, strain hxk2, hits give low values 0.976 | locus YGR078C, strain PAC10, hits give low values 0.975 | locus YGR135W, strain pre9, hits give low values 0.963 | locus YGR229C, strain SMI1, hits give low values 0.958 | locus YGR252W, strain gcn5, hits give low values 0.804 | locus YHR013C, strain ard1, hits give low values 0.942 | locus YHR027C, strain rpn1, hits give low values 0.985 | locus YHR030C, strain SLT2, hits give low values 0.991 and 0.902 | locus YHR079C, strain IRE1 (second series), hits give low values 0.989 | locus YHR079C, strain IRE1, hits give low values 0.91 | locus YHR094C, strain hxt1, hits give low values 0.999 | locus YHR129C, strain ARP1, hits give low values 1 | locus YHR142W, strain chs7, hits give low values 0.946 | locus YHR200W, strain rpn10, hits give low values 0.985 | locus YIL066C, strain RNR3, hits give low values 1.01 | locus YIL073C, strain SPO22, hits give low values 0.969 | locus YIL125W, strain kgd1, hits give low values 0.987 | locus YIR030C, strain dcg1, hits give low values 0.994 | locus YJL092W, strain hpr5, hits give low values 0.971 | locus YJL095W, strain BCK1 (second series), hits give low values 0.982 | locus YJL095W, strain BCK1, hits give low values 0.969 and 0.892 | locus YJL115W, strain asf1, hits give low values 0.951 | locus YJL129C, strain trk1, hits give low values 0.968 | locus YJL134W, strain LCB3, hits give low values 1 | locus YJL154C, strain vps35, hits give low values 0.971 | locus YJL164C, strain tpk1, hits give low values 0.957 | locus YJL166W, strain qcr8, hits give low values 0.964 | locus YJL168C, strain set2, hits give low values 0.989 | locus YJL187C, strain SWE1 (second series), hits give low values 1.01 | locus YJL187C, strain SWE1, hits give low values 0.973 | locus YJR043C, strain POL32, hits give low values 0.979 | locus YJR066W, strain TOR1, hits give low values 0.87
active: locus YDR392W, strain spt3, hits give low values 0.68 | locus YER155C, strain BEM2 (second series), hits give low values 0.854
